Data from paper PMC7862700, “An all-to-all approach to the identification of sequence-specific readers for epigenetic DNA modifications on cytosine”.

Columns and labels:
Assay in all cases: DAPPL (digital affinity profiling via proximity ligation, sequencing); 10 mM Tris-HCl pH 7.5, 50 mM NaCl, 1 mM DTT, 4% glycerol, room temperature, 30 min; GST-TFs on glutathione beads, 16-mer random dsDNA library, 0.1% formaldehyde crosslink after washing; high values mean tight binding
[1] = target: T1, FLI1 (Homo sapiens, UniProt Q01543 1-452); details: protein: recombinant; tags: N-terminal GST; dsDNA, one strand shown
T1 sequence: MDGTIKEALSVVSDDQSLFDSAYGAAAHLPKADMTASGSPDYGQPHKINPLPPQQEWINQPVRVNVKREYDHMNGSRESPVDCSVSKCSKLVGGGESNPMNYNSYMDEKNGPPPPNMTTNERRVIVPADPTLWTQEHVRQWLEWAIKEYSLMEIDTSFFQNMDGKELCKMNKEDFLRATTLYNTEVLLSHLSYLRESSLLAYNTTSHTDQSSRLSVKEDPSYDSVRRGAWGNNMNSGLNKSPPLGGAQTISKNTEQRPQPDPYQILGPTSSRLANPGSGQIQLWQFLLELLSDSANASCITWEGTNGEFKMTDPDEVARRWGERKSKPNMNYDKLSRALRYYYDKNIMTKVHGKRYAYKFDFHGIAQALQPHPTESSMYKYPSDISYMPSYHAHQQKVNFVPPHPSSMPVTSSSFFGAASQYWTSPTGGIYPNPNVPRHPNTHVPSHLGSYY
Outline: (§1)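 Pools of DNA-barcoded human transcription factors, expressed in yeast as GST fusions on glutathione beads and combined with a tag-only sample, were incubated with 200 nmole of a 16-mer random double-stranded DNA library. Incubation took 30 min at room temperature in Tris/NaCl/DTT/glycerol buffer and was followed by washing, 0.1% formaldehyde crosslinking, proximity ligation (BsaI/T4 ligase, 1 h, 37 °C), PCR amplification and sequencing on an Illumina NextSeq500. Binding signal is the ratio of a hexamer's read frequency for a factor to its frequency for the tag-only sample.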

[2] = target: T2, ELK1 (Homo sapiens, UniProt P19419 1-428); details: protein: recombinant; tags: N-terminal GST; dsDNA, one strand shown
T2 sequence: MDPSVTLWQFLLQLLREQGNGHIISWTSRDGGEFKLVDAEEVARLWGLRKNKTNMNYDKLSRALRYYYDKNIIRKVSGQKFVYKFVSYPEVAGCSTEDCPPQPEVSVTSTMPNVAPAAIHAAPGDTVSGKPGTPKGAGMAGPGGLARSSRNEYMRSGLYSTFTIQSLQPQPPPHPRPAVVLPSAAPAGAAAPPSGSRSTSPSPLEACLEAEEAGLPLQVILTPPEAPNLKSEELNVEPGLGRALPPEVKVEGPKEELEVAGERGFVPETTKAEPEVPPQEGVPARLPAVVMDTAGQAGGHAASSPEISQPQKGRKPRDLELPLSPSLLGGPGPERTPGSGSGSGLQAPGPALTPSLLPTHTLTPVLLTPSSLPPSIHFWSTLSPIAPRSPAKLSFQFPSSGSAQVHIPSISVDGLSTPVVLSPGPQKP
Outline: as §1

[3] = target: T3, GABPA (Homo sapiens, UniProt Q06546 1-454); details: protein: recombinant; tags: N-terminal GST; dsDNA, one strand shown
T3 sequence: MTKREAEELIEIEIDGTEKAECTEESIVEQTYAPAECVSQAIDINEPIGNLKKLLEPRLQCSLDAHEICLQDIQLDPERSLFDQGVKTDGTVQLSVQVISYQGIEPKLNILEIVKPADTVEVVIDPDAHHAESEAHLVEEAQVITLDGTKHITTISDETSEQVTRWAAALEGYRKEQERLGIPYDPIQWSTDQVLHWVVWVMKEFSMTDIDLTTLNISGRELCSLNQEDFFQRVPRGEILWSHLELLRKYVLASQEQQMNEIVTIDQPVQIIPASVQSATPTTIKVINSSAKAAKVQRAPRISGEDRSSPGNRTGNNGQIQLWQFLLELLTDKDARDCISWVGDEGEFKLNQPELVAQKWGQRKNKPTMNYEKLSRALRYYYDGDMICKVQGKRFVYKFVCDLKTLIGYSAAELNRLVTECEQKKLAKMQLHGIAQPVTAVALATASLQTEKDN
Outline: as §1

[4] = target: T4, ERG (Homo sapiens, UniProt P11308 1-479); details: protein: recombinant; tags: N-terminal GST; dsDNA, one strand shown
T4 sequence: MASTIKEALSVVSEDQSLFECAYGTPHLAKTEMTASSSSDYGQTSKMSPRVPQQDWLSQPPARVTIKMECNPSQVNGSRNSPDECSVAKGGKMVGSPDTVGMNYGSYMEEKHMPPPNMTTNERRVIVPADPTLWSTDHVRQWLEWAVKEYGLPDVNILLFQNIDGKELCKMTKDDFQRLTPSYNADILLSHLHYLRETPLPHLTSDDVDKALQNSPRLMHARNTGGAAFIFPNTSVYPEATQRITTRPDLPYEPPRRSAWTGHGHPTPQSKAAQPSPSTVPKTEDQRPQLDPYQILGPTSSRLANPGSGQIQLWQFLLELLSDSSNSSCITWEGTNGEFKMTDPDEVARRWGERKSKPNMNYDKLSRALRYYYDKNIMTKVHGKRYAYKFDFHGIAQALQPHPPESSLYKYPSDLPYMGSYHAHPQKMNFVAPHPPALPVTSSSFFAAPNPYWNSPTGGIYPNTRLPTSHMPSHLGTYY
Outline: as §1

[5] = target: ELF1 (Homo sapiens, UniProt P32519 1-619); details: protein: recombinant; tags: N-terminal GST; dsDNA, one strand shown
Outline: as §1

[6] = target: T5, EHF (Homo sapiens, UniProt Q9NZC4 1-300); details: protein: recombinant; tags: N-terminal GST; dsDNA, one strand shown
T5 sequence: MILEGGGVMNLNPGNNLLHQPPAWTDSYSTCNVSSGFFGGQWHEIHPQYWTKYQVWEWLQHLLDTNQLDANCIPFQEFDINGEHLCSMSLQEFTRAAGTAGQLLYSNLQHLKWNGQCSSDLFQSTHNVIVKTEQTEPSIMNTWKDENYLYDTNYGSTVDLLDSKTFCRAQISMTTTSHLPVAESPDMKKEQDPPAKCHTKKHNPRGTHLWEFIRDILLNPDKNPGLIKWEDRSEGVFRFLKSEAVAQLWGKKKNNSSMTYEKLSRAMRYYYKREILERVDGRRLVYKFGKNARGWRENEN
Outline: as §1

[7] = target: SPI1 (Homo sapiens, UniProt P17947 1-270); details: protein: recombinant; tags: N-terminal GST; dsDNA, one strand shown
Outline: as §1

[8] = target: SPIB (Homo sapiens, UniProt Q01892 1-262); details: protein: recombinant; tags: N-terminal GST; dsDNA, one strand shown
Outline: as §1

[9] = target: T6, ELK3 (Homo sapiens, UniProt P41970 1-407); details: protein: recombinant; tags: N-terminal GST; dsDNA, one strand shown
T6 sequence: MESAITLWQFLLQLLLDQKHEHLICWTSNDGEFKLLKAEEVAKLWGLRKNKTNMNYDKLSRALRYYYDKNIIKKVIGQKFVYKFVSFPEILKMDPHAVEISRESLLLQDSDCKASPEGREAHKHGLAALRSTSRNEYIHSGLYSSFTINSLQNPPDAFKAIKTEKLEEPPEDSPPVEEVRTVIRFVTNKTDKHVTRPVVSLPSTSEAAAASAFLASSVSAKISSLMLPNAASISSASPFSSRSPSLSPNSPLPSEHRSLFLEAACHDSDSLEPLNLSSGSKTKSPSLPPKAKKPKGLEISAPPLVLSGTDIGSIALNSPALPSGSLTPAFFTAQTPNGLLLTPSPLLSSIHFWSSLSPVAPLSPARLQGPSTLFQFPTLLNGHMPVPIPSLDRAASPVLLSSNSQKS
Outline: as §1

[10] = target: T7, FEV (Homo sapiens, UniProt Q99581 1-238); details: protein: recombinant; tags: N-terminal GST; dsDNA, one strand shown
T7 sequence: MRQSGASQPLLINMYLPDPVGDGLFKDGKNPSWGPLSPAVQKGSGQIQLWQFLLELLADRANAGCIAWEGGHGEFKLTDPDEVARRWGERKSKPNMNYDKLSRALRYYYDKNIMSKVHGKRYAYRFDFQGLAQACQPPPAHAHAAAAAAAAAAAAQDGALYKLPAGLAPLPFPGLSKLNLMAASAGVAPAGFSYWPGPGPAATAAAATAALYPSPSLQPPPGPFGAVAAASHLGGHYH
Outline: as §1

[11] = target: ETV5 (Homo sapiens, UniProt P41161 1-510); details: protein: recombinant; tags: N-terminal GST; dsDNA, one strand shown
Outline: as §1

[12] = target: HSF1 (Homo sapiens, UniProt Q00613 1-529); details: protein: recombinant; tags: N-terminal GST; chain copies: 3; dsDNA, one strand shown
Outline: as §1

[13] = target: T8, SPIC (Homo sapiens, UniProt Q8N5J4 1-248); details: protein: recombinant; tags: N-terminal GST; dsDNA, one strand shown
T8 sequence: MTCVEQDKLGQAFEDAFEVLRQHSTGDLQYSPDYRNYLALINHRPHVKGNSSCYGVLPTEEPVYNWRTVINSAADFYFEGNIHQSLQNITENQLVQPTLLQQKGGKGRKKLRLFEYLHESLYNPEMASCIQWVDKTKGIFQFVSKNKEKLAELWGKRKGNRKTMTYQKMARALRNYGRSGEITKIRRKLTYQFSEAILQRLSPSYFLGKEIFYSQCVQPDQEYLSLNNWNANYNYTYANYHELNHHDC
Outline: as §1

[14] = target: ELF4 (Homo sapiens, UniProt Q99607 1-663); details: protein: recombinant; tags: N-terminal GST; dsDNA, one strand shown
Outline: as §1

[15] = target: T9, ELK4 (Homo sapiens, UniProt P28324-2 1-405); details: protein: recombinant; tags: N-terminal GST; dsDNA, one strand shown
T9 sequence: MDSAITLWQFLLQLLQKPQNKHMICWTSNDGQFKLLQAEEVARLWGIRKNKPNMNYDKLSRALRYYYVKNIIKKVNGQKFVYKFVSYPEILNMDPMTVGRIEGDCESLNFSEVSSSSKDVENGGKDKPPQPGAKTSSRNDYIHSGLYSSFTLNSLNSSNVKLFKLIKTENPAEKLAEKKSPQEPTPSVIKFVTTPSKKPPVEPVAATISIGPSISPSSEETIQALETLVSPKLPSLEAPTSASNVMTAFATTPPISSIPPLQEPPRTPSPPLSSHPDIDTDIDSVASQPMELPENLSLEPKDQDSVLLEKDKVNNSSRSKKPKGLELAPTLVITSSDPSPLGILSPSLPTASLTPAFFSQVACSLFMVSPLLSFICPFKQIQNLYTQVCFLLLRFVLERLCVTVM
Outline: as §1

[16] = target: T10, ETV2 (Homo sapiens, UniProt O00321 1-342); details: protein: recombinant; tags: N-terminal GST; dsDNA, one strand shown
T10 sequence: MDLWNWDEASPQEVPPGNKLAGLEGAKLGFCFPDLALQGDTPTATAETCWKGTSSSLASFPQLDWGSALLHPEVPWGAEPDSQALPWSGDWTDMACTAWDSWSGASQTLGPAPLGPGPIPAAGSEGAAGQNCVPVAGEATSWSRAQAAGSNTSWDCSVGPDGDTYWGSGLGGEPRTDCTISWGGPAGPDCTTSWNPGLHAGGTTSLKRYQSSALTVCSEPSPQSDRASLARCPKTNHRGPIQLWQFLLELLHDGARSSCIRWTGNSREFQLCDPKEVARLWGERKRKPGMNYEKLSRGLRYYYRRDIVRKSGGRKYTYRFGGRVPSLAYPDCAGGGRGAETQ
Outline: as §1

[17] = target: T11, ELF3 (Homo sapiens, UniProt P78545 1-371); details: protein: recombinant; tags: N-terminal GST; dsDNA, one strand shown
T11 sequence: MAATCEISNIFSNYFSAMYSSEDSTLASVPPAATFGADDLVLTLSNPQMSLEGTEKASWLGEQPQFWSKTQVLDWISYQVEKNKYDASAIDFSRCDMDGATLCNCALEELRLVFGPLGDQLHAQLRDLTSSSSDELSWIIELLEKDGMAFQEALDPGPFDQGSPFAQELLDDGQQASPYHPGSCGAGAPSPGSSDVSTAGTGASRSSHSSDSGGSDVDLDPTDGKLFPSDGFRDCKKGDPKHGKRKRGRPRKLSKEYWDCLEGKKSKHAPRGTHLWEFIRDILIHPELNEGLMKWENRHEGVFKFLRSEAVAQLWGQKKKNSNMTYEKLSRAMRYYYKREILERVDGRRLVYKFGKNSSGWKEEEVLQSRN
Outline: as §1

[18] = target: CRX (Homo sapiens, UniProt O43186 1-299); details: protein: recombinant; tags: N-terminal GST; dsDNA, one strand shown
Outline: as §1

[19] = target: ETV1 (Homo sapiens, UniProt P50549 1-477); details: protein: recombinant; tags: N-terminal GST; dsDNA, one strand shown
Outline: as §1

Sequence of ELF1 (P32519 whole entry): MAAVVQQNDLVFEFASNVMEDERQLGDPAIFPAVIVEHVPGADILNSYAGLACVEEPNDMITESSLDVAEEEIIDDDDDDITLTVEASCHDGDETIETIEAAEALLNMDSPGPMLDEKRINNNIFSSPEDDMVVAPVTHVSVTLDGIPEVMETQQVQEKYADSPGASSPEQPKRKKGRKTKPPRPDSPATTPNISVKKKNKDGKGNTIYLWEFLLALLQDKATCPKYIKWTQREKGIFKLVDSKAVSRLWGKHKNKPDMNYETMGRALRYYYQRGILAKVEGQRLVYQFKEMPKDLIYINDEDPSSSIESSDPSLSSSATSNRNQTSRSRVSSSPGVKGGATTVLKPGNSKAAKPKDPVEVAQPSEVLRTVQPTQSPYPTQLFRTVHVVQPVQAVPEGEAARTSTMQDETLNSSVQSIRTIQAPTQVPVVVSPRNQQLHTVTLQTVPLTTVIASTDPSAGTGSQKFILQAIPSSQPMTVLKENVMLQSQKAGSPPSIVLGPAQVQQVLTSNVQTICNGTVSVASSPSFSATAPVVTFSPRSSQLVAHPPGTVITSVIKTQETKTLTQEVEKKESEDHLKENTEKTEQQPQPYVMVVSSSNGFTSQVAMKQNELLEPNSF
Sequence of ELF4 (Q99607 whole entry): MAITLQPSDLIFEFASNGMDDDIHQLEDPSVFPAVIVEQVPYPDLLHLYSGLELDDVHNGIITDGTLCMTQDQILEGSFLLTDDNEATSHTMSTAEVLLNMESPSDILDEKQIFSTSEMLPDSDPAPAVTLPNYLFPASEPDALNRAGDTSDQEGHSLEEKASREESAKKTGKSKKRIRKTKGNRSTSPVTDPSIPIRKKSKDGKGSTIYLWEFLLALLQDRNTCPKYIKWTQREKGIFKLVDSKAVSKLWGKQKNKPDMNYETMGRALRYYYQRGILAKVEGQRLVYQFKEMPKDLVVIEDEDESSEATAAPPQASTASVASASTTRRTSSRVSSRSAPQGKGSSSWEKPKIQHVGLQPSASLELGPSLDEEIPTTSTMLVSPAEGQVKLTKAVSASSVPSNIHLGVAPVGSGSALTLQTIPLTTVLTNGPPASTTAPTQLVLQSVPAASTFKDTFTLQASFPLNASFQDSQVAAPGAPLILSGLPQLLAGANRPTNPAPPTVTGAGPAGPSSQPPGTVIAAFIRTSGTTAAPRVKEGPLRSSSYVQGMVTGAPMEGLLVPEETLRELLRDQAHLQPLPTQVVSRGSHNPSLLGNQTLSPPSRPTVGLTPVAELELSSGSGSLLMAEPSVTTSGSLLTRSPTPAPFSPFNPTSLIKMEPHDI
Sequence of CRX (O43186 whole entry): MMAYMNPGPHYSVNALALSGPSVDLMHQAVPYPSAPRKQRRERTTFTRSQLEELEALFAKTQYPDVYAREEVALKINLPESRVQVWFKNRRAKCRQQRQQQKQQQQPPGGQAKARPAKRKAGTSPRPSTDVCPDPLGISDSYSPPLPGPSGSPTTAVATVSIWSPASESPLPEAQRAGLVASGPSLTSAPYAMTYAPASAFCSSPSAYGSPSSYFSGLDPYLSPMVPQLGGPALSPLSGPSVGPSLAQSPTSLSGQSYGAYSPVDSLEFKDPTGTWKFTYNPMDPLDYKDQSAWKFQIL
Sequence of HSF1 (Q00613 whole entry): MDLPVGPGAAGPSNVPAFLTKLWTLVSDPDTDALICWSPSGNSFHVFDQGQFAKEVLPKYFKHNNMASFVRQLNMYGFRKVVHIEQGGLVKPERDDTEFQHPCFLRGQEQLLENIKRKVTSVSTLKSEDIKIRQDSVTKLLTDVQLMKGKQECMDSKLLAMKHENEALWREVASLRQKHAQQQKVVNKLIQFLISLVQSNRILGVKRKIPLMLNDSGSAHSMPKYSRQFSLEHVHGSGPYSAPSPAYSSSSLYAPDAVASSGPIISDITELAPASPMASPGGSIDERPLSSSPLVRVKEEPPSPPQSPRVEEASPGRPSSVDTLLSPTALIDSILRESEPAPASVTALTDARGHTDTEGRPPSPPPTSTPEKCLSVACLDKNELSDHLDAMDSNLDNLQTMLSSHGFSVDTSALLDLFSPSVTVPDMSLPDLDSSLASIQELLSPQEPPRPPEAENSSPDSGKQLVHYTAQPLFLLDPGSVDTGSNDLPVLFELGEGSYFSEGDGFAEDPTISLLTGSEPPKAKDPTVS
Sequence of ETV1 (P50549 whole entry): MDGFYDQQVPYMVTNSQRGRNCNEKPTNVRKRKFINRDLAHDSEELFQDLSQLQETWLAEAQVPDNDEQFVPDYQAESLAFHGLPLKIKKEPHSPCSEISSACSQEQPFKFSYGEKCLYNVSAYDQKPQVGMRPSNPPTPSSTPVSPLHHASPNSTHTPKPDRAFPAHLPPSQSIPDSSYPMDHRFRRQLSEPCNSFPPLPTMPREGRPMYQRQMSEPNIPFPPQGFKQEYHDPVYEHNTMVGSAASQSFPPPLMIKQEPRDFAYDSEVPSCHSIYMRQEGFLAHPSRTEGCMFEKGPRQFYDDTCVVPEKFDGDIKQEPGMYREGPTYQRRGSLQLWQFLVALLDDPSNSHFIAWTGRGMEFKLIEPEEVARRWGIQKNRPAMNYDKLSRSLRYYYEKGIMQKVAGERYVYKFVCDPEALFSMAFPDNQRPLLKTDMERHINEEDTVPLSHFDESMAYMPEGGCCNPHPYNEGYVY
Sequence of ETV5 (P41161 whole entry): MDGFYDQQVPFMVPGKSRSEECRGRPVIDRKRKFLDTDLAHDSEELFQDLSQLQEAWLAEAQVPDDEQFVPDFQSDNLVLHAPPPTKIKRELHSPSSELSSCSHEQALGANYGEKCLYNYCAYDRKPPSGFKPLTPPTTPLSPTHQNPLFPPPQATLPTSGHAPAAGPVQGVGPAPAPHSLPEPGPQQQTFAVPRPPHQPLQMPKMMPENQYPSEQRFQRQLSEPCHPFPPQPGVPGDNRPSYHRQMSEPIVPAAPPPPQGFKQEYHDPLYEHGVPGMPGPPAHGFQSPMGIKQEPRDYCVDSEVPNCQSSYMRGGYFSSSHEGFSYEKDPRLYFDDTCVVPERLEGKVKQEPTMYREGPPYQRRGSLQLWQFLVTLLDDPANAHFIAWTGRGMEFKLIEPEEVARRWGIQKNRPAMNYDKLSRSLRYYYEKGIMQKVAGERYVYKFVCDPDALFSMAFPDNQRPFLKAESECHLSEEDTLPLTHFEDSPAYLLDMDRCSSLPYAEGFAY
Sequence of SPIB (Q01892 whole entry): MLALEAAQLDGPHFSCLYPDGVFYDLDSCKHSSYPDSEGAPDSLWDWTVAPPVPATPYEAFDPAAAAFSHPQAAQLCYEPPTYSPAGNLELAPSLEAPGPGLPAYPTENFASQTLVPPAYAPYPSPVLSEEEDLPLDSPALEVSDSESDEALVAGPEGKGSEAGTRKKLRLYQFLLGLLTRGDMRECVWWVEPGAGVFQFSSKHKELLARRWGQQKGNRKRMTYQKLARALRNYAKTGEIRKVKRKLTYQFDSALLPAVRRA

Q: With TCTTCC as the sequence, how does the binding signal [1] read?
A: 2.61 fold enrichment (6-mer frequency, TF over GST control)

Q: What about the binding signal [2] of the same sequence?
A: 2.52 fold enrichment (6-mer frequency, TF over GST control)

Q: And the binding signal [3]?
A: 2.39 fold enrichment (6-mer frequency, TF over GST control)

Q: What about the binding signal [4] of the same sequence?
A: 2.86 fold enrichment (6-mer frequency, TF over GST control)

Q: And the binding signal [5]?
A: 2.65 fold enrichment (6-mer frequency, TF over GST control)

Q: What about the binding signal [6] of the same sequence?
A: 2.76 fold enrichment (6-mer frequency, TF over GST control)

Q: What about the binding signal [7] of the same sequence?
A: 2.46 fold enrichment (6-mer frequency, TF over GST control)

Q: What about the binding signal [8] of the same sequence?
A: 2.75 fold enrichment (6-mer frequency, TF over GST control)

Q: And the binding signal [9]?
A: 2.79 fold enrichment (6-mer frequency, TF over GST control)

Q: What about the binding signal [10] of the same sequence?
A: 2.55 fold enrichment (6-mer frequency, TF over GST control)

Q: What about the binding signal [11] of the same sequence?
A: 2.85 fold enrichment (6-mer frequency, TF over GST control)

Q: And the binding signal [12]?
A: 1.69 fold enrichment (6-mer frequency, TF over GST control)

Q: And the binding signal [13]?
A: 2.31 fold enrichment (6-mer frequency, TF over GST control)

Q: And the binding signal [14]?
A: 2.35 fold enrichment (6-mer frequency, TF over GST control)

Q: What about the binding signal [15] of the same sequence?
A: 2.38 fold enrichment (6-mer frequency, TF over GST control)

Q: What about the binding signal [16] of the same sequence?
A: 2.61 fold enrichment (6-mer frequency, TF over GST control)

Q: What about the binding signal [17] of the same sequence?
A: 2.33 fold enrichment (6-mer frequency, TF over GST control)

Q: And the binding signal [18]?
A: 1.34 fold enrichment (6-mer frequency, TF over GST control)

Q: What about the binding signal [19] of the same sequence?
A: 2.62 fold enrichment (6-mer frequency, TF over GST control)
